# Assay outcomes from PubChem.
# MITF TRPM1 HTS: MITF TRPM1 promoter activation in melanoma cells | activation, % at 12.5 µM | actives 0.75% (n = 300,000) | SK-MEL-5 TRPM1-promoter luciferase, 24 h; % of positive control, neutral wells = 0;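 active = mean activation of at least 80% with every replicate also reaching 80%; inconclusive = mean reaches 80% but some replicate falls short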;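 note: 0% = neutral control wells and 100% = parthenolide positive control wells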
# C2C12 statin: suppression of simvastatin myotoxicity. C2C12 myotubes + simvastatin, ATP luminescence, 48 h; scaled: DMSO 0, geranylgeraniol control 100. rescue of ATP level, % at 7.49 µM. actives 0.78% (n = 330,000). AID 602340;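 active = mean ATP rescue above about 67%, or every replicate alone reaching that limit, limit read from the data, passing the limit was not always enough; inconclusive = no clear call, values can overlap the other calls; inactive = mean under the limit and some replicate under it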;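 note: myotubes were challenged with 10 µM simvastatin during compound exposure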
# esBAF inh: blocks esBAF chromatin remodeling in mouse ES cells | reporter increase, % at 12.5 µM | Bmi1-luciferase knock-in reporter, 24 h; 100% = twice the neutral-well signal | actives 2% (n = 350,000); in the data active = activation above about 40%; inconclusive = no clear call, values can overlap the other calls;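 note: 0% = median of the plate's neutral control wells and 100% = double that signal; a rise in the Bmi1 reporter signal indicates esBAF inhibition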
# Rtt109 HAT inh: inhibitors of Candida albicans Rtt109/Vps75 histone acetyltransferase. purified Rtt109/Vps75, ThioGlo CoA-SH fluorescence, 4 h. inhibition, % at 34.9 µM. actives 0.16% (n = 330,000). AID 540336;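 active = inhibition of at least 50% in every replicate; inconclusive = best replicate reaches 50% inhibition but some replicates fall short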
# Target sequence (Q5AAJ8 whole entry, looked up): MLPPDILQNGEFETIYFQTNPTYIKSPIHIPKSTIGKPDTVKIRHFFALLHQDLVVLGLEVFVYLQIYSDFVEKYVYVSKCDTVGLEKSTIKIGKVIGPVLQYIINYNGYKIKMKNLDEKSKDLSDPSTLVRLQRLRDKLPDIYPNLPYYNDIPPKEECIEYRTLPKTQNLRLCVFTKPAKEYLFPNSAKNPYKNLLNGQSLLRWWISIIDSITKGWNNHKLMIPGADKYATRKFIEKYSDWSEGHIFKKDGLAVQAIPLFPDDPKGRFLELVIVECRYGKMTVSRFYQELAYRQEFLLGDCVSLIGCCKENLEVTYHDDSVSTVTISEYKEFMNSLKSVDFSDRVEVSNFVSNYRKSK
# Wnt bcat act: activates Wnt/beta-catenin signaling in a reporter cell assay | activation, % at 9.35 µM | AID 743398 | activator, plate reader | actives 1.2% (n = 300,000); in the data active = activation above about 30%, passing the limit was not always enough; inconclusive = no clear call, values can overlap the other calls;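 note: 0% = neutral control wells and 100% = positive control wells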
# Starred values were filed as active, the others as inactive; ? = inconclusive; . = no result shown. Shown are actives, neighbours in structure and some others; about 3.1% of the full set was active somewhere.
SMILES,MITF TRPM1 HTS,C2C12 statin,esBAF inh,Rtt109 HAT inh,Wnt bcat act
COc1ccc(NC(=O)N(C)C[C@H]2OCCCC[C@@H](C)Oc3ccc(NC(=O)Nc4ccc5c(c4)OCO5)cc3C(=O)N([C@@H](C)CO)C[C@H]2C)cc1,.,9,-1,.,.
O=C(C[C@H]1C=C[C@H](NC(=O)c2ccc(F)cc2)[C@H](CO)O1)NCc1ccncn1,.,9,-8,.,.
C=CCS/C(=N\n1cnc2ccccc2c1=O)N1CCCCC1,26,21,53*,-1,.
C=CCn1c(N)c(C(=O)NCCC2=CCCCC2)sc1=S,63,18,47*,5,10
Cc1cccc(Cn2c(N3CCN(C)CC3)nc3c2c(=O)[nH]c(=O)n3C)c1,.,4,-4,-1,-1
O=C(O)c1ccc(N2C(=O)CC(SC(=Nc3ccccc3)Nc3ccccc3)C2=O)cc1 (configuration not stated),-3,.,.,-4,-1
C[C@H]1CN([C@@H](C)CO)C(=O)c2cccc(NC(=O)NC3CCCCC3)c2O[C@@H]1CN(C)Cc1ccc(C(=O)O)cc1,.,-10,1,.,.
CO[C@H]1CN(C)C(=O)c2ccc(NS(C)(=O)=O)cc2OC[C@H](C)N(C(=O)C2CCCC2)C[C@@H]1C,.,-1,-4,.,.
Cc1ccccc1CNc1nc(N)n(-c2ccccc2)n1,17,0,0,2,-1
COC(=O)[C@@H]1[C@@H](CO)[C@@H]2Cn3c(ccc(-c4ccccc4OC)c3=O)[C@@H]2N1C(=O)c1cccnc1,.,7,-1,.,.
CCCC(=O)Nc1ccc2c(c1)C(=O)N(C)[C@H]1CC[C@@H](CC(=O)NCc3ccccc3F)O[C@@H]1CO2,.,22,-3,.,.
CO[C@@H]1CN(C)C(=O)c2cc(NC(=O)C3CCOCC3)ccc2OC[C@H](C)N(C(C)=O)C[C@@H]1C,.,-2,1,.,.
CCOc1ccc(-c2nnn(CC(=O)Nc3cccc(OC)c3)n2)cc1OCC,-9,-1,0,.,33*
CCn1ncc(Br)c1C(=O)Nc1ccccc1OC,11,.,.,-1,1
C[C@@H]1CCCCO[C@@H](CN(C)S(C)(=O)=O)[C@H](C)CN([C@H](C)CO)C(=O)c2cc(NC(=O)Nc3ccc(C(F)(F)F)cc3)ccc2O1,.,.,-4,.,.
C[C@H](CO)N1C[C@H](C)[C@@H](CN(C)Cc2ccc(-c3ccccc3)cc2)Oc2ccc(NC(=O)Nc3ccc4c(c3)OCO4)cc2CC1=O,.,?,-9,.,.
CCn1c(C)c(CS(=O)(=O)c2ccccc2)[nH]c1=O,0,.,.,119*,-1
CCc1ccc(C(=O)COC(=O)c2cccnc2Cl)cc1,23,-2,0,1,44*
Cn1c(=O)c2ccccc2n(CC(=O)NC2CCCCC2)c1=O,2,8,2,15,-2
COc1ccc(C=NNC(=O)c2cc(C)oc2C)cc1O,35,-6,66*,-4,-3
Cc1cccc(-c2noc(-c3csc([C@@H]4C[C@H](O)[C@@H](CO)O4)n3)n2)c1,.,6,-13,.,46*
Oc1ccc(-c2cn3c(n2)SCC3)cc1O,.,-66,7,0,.
CCN1[C@@H]2c3ccc(-c4cccc(OC)c4)c(=O)n3C[C@@H]2[C@@H](CO)[C@@H]1C(=O)N(C)C,.,7,-3,.,.
CCC(=O)N(C)C[C@H]1Oc2ncc(C3=CCCC3)cc2C(=O)N([C@@H](C)CO)C[C@@H]1C,.,-27,1,.,.
O=C(CSc1nc(-c2ccc(F)cc2)cs1)N1CCOCC1,69,2,66*,-6,.
SMILES,MITF TRPM1 HTS,C2C12 statin,esBAF inh,Rtt109 HAT inh,Wnt bcat act
Cc1cc(Cl)c2oc(C(=O)N(C)Cc3ccon3)c(C)c2c1,46,-7,71*,-8,22
COc1cccc(-c2cc(C(=O)NCC3CCCO3)on2)c1 (configuration not stated),41,7,56*,0,11
CC1CCN(C(=O)c2cc3c(ccc4ccccc43)o2)CC1,29,.,.,-1,33*
Cc1cc(C)cc(NCc2cc(=O)oc3cc(C)c(O)cc23)c1,-5,1,-3,?,0
COC(=O)c1sccc1NC(=O)Nc1ccc(F)cc1,5,.,.,-8,-3
O=C1CSC(=S)N1/N=C/c1ccc(O)c(O)c1O,-11,2,5,196*,.
CN(C)c1ccc(Nc2ccc([N+](=O)[O-])cn2)cc1,.,0,50*,8,9
COCC(=O)Nc1ccc2c(c1)C(=O)N(C)[C@@H]1CC[C@@H](CC(=O)Nc3cn(C)nc3C)O[C@H]1CO2,.,17,0,.,.
CCC(NC(=O)c1cc(COc2c(F)cccc2F)on1)c1ccncc1 (configuration not stated),17,-9,9,-5,.
COc1cc(OC)cc(-c2noc(-c3csc([C@@H]4O[C@H](CO)[C@H](O)[C@H](O)[C@H]4O)n3)n2)c1,.,-7,-4,.,1
CC(=O)c1cccc(OCc2cc(C(=O)NCc3nc(C)c(C)s3)no2)c1,68,9,48*,7,10
CCCN(C)C[C@H]1Oc2cc(C#CCC3CCCC3)ccc2S(=O)(=O)N([C@H](C)CO)C[C@H]1C,.,12,-8,.,.
COCCn1c(SCC(=O)Nc2ccc3c(c2)OCCO3)nc2c(c1=O)SC(C)C2 (configuration not stated),14,2,47*,7,17
C[C@H](CO)N1C[C@H](C)[C@@H](CN(C)C(=O)C2CCC2)Oc2ncc(-c3ccncc3)cc2C1=O,.,-5,.,.,.
O=C(N/N=C/C=C\c1ccccc1[N+](=O)[O-])c1ccncc1,-11,-2,-10,3,0
CN1CCN(/N=C/c2ccc(Cl)c(Cl)c2)CC1,88*,.,.,-11,.
COc1ccc(CNC(=O)C2CCN(S(=O)(=O)c3ccc4c(c3)C(C)(C)C(=O)N4C)CC2)cc1,-1,86*,0,-3,-2
Cn1ccnc1SCC(=O)c1ccc2ccccc2c1,88*,.,.,1,50*
C[C@@H]1CN([C@H](C)CO)C(=O)c2cc(NC(=O)C3CCCCC3)ccc2O[C@@H](C)CCCCO[C@H]1CN(C)Cc1ccc(C(F)(F)F)cc1,.,.,3,.,.
CCOc1ccc(CNn2cnnc2)cc1,.,-1,-3,10,0
CC(C)N(CCO)C(=O)CCc1nnc(CCCc2ccccc2)o1,-1,.,.,7,22
O=C(Nc1ccc(F)c(Cl)c1)c1csc([C@H]2C[C@H](O)[C@@H](CO)O2)n1,.,-38,88*,.,40*
Cc1ccc(S(=O)(=O)N(C)C[C@H]2Oc3ncc(-c4ccncc4)cc3C(=O)N([C@H](C)CO)C[C@H]2C)cc1,.,-11,-7,.,.
O=S(=O)(c1ccc(Cl)s1)N1CCCc2cccc(O)c21,.,-4,84*,-1,39*
Cc1ccc(C2=CSC3=NNC4(CCCCC4)NN23)cc1,59,25,66*,0,0
Cc1ccc(S(=O)(=O)N2Cc3ccccc3CC2C(=O)Nc2ccc3c(c2)OCO3)cc1 (configuration not stated),34,2,66*,0,.
C/C(=N\NC(=O)c1ccncc1)c1cccc(NC(=O)c2ccc(C(C)(C)C)cc2)c1,37,-22,38,0,35*
Clc1ccccc1CSc1nnc(-c2ccncc2)o1,.,.,49*,-1,.
C[C@@H]1CN([C@H](C)CO)S(=O)(=O)c2ccc(C#CC3CC3)cc2O[C@@H]1CN(C)C(=O)C1CC1,.,5,1,.,.
